According to PubChem BioAssay AID624331 (National Center for Advancing Translational Sciences (NCATS), 2012):
Records with an inconclusive call do not appear. Calls of active or inactive are those of the source. Calls come from the whole dose curve; as a rule, active = well fitted activation curve with a large enough effect; inconclusive = small, poorly fitted or top-dose-only effect; inactive = no such curve, though single readings can be large or run the other way.

Assay: qHTS assay for re-activators of p53 using a Luc reporter: Hit Validation with no p53 Expressed; note: 0% is about no effect
Conditions: p53-null cells, luciferase reporter counter-screen; series mostly up to 46.1 µM; activity change, positive = activation: at the top concentration
How it was run: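 Without p53 expression, cells (1000/well, Opti-MEM + 10% FBS) were exposed 24 h at 37 deg C to compounds in a 1:5 series from 10 mM stock (top 46.1 µM in well). Luminescent signal read 10 min after Amplite addition; actives flag unspecific activation.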
For `Cc1nnc(SCC(=O)N2CCOCC2)c2ccccc12`, the “activity change, positive = activation” value was 2.29% (inactive). In the case of `Cn1c(CCN2CCCCC2)nc2cc(NC(=O)Nc3ccccc3)ccc21`, the “activity change, positive = activation” value is reported as -15.9% (inactive). With `COc1ccc2nc(NC(=O)Nc3ccccc3OC)sc2c1` the “activity change, positive = activation” value was -21.1% (inactive). For `O=C(NC(=S)Nc1nc2ccccc2s1)c1ccco1`, the “activity change, positive = activation” value was -0.197% (inactive). With `CS(=O)(=O)c1ccc2nc(NC(=O)c3ccco3)sc2c1` the “activity change, positive = activation” value was 9.08% (inactive). With `Cc1ccccc1C(=O)Nc1ccc(Br)cn1` the “activity change, positive = activation” value was 27.2% (inactive). In the case of `COc1nnc(-c2ccc(C)c(S(=O)(=O)N(C)C)c2)c2ccccc12`, the “activity change, positive = activation” value is reported as -50.2% (inactive). In the case of `COc1cccc(/C=C2\Oc3ccc(O)cc3C2=O)c1O`, the “activity change, positive = activation” value is reported as -7.69% (inactive). For `Cc1ccccc1-c1noc(N)c1C#N`, the “activity change, positive = activation” value was -35.5% (inactive). For `O=C(CCC1CCCC1)Nc1ccc(Br)cn1`, the “activity change, positive = activation” value was 74.3% (inactive). In the case of `Cc1cccc(Nc2cc(=O)[nH]c(=O)[nH]2)c1C`, the “activity change, positive = activation” value is reported as -22.6% (inactive). For `CCCCC(=O)Nc1cccc(NC(=S)NC(=O)Cc2ccccc2)c1`, the “activity change, positive = activation” value was 23% (inactive). In the case of `O=C(Nc1ccccc1N1CCCCC1)c1ccc([N+](=O)[O-])o1`, the “activity change, positive = activation” value is reported as 6.76% (inactive). With `O=C1NCCCc2c1oc1ccc(O)cc21` the “activity change, positive = activation” value was 25.7% (inactive). In the case of `CCOc1ccc(N2C(=O)c3ccccc3NC2(C)CC)cc1` (centres undefined), the “activity change, positive = activation” value is reported as 59.9% (inactive). In the case of `COc1ccc(/C(C)=N/Nc2nccnc2Cl)cc1`, the “activity change, positive = activation” value is reported as -19.3% (inactive). For `COc1ccc2cc3c(N)nn(C(=O)c4ccc(Cl)c([N+](=O)[O-])c4)c3nc2c1`, the “activity change, positive = activation” value was -33.9% (inactive). For `Cc1ccc2cc3c(N)c(C(=O)N4CCOCC4)sc3nc2c1`, the “activity change, positive = activation” value was 61.4% (inactive). For `Cc1ccc(OCC(=O)c2cc(C)n(C)c2C)c([N+](=O)[O-])n1`, the “activity change, positive = activation” value was 40% (inactive). In the case of `Cc1ccc(-c2nc3ccccc3o2)cc1NC(=O)c1ccc2c(c1)OCO2`, the “activity change, positive = activation” value is reported as 13.8% (inactive). In the case of `O=C(Nc1cccnc1)Nc1ccc(Br)cc1Cl`, the “activity change, positive = activation” value is reported as -23.6% (inactive). For `Cc1ccc(OCC(=O)Nc2ccc(Cl)cc2)c([N+](=O)[O-])n1`, the “activity change, positive = activation” value was 3.05% (inactive). In the case of `COc1ccc([N+](=O)[O-])cc1NC(=O)CSCc1ccc(Br)cc1`, the “activity change, positive = activation” value is reported as -9.05% (inactive). With `Cc1ccc(/C=C(\C#N)C(=O)NCC2CCCO2)o1` (centres undefined) the “activity change, positive = activation” value was -20.6% (inactive). With `CC(C)(C)c1ccc(S(=O)(=O)N2CCSC2)cc1` the “activity change, positive = activation” value was 51.7% (inactive). With `CC(C)c1ccc(C(O)c2nc3ccccc3n2C)cc1` (centres undefined) the “activity change, positive = activation” value was -33.7% (inactive). For `O=C(CN1C(=O)NC2(CCCc3ccccc32)C1=O)c1ccc(F)cc1` (centres undefined), the “activity change, positive = activation” value was -21.4% (inactive). In the case of `CCc1nnc(NC(=O)CCC(=O)Nc2ccccc2)s1`, the “activity change, positive = activation” value is reported as 6.24% (inactive). For `COc1ccc2cc(C3(C)NC(=O)N(CC(=O)Nc4c(C)n(C)n(-c5ccccc5)c4=O)C3=O)ccc2c1` (centres undefined), the “activity change, positive = activation” value was -34.1% (inactive). With `O=C(Nc1ccc2c(c1)CCC2)c1ccccc1F` the “activity change, positive = activation” value was 10.4% (inactive). With `CCN(CC)C(=O)CSc1ncnc2c(-c3cccs3)nsc12` the “activity change, positive = activation” value was 8.65% (inactive). For `C#CCOc1ccc(/C=C2\SC(=S)N(Cc3cccnc3)C2=O)cc1`, the “activity change, positive = activation” value was 23.1% (inactive). For `O=C(CSc1nnc(-c2ccc(O)cc2)o1)N1CCOCC1`, the “activity change, positive = activation” value was 88.1% (inactive). With `COc1ccc(-n2cnc3cc(C(=O)N4CCOCC4)ccc32)cc1` the “activity change, positive = activation” value was 34.4% (inactive). In the case of `Cc1ccc(NC(=S)NC(=O)C2CCCCC2)c(Br)c1`, the “activity change, positive = activation” value is reported as 37.8% (inactive). In the case of `NNc1nc(NCc2ccccc2)nc(N2CCOCC2)n1`, the “activity change, positive = activation” value is reported as 13.5% (inactive). In the case of `COCCCN(C(C)=O)c1nc(-c2ccc(OC)cc2)cs1`, the “activity change, positive = activation” value is reported as 12.8% (inactive). In the case of `O=C(CSCC(=O)Nc1cccc([N+](=O)[O-])c1)Nc1ccccc1`, the “activity change, positive = activation” value is reported as -17.3% (inactive). In the case of `O=C(Nc1nc(-c2ccco2)c(-c2ccco2)s1)c1ccc(F)cc1F`, the “activity change, positive = activation” value is reported as -21.9% (inactive).
